According to PubChem BioAssay:
Values without a mark were called inactive. The list shows a part of the results. The source made the active and inactive calls.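 The calls were made as follows, unless noted: active = mean inhibition above the mean of solvent-only control wells plus 3 SD (cut at about 4% in these data); inactive = the rest.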

Key:
[1] = reduced OD of T4-infected AddAB+ E. coli – absorbance, E. coli V3065, T4 phage, triplicate, AddAB inhibitor project, confirmation (AID 488942;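 active = mean inhibition above a set limit taken from the earlier primary screen, cut at about 13% in these data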;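 also: higher means less bacterial growth since AddAB block lets phage replicate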); conditions: E. coli V3065 expressing H. pylori AddAB, at 11.9 µM, active compounds read high, T4 phage with gene 2 nonsense mutations
[2] = reduced OD of phage-infected RecBCD+ V66 E. coli – absorbance, mutant T4 phage, counter-screen for AddAB inhibitor project (AID 488955); conditions: OD growth, at 11.9 µM, active compounds read high;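 also: optical density read after an 18 h incubation at 37 °C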
[3] = bacterial growth inhibitors – absorbance, counter-screen for AddAB inhibitor project, confirmation (AID 488956; in the data active = inhibition above about 25%); conditions: bacterial viability, absorbance (AddAB counterscreen); at 11.9 µM; active compounds read high
[4] = reduced OD of V66 E. coli with T4 gene 2 phage – absorbance, RecBCD inhibitor project, confirmation (AID 651982;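 active = mean inhibition over triplicates exceeding the hit threshold derived in the original primary screen, cut at about 11% in these data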); conditions: E. coli V66 + T4 2- phage, growth OD; at 11.9 µM; active compounds read high
[5] = bacterial growth inhibition – absorbance, high throughput, counter-screen for RecBCD inhibitor project (AID 651983; in the data active = inhibition above about 20%;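 also: E. coli strain V66 grown with compound alone and no phage infection; 0% = bacteria with DMSO vehicle only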); conditions: E. coli viability, absorbance (OD) growth; at 11.9 µM; active compounds read high
[6] = reduced optical density, T4-challenged addAB+ bacteria – absorbance, E. coli V3065, T4 phage, counter-screen for RecBCD inhibitor project, confirmation (AID 651984;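 active = mean inhibition above the solvent-only control wells' mean plus 3 SD, cut at about 22% in these data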;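 also: higher means less bacterial growth from phage killing when AddAB is blocked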); conditions: E. coli expressing H. pylori AddAB + T4 phage, OD growth; at 11.9 µM; active compounds read high; gene 2 mutant T4, recBCD-deleted host
[7] = target: Serine protease HTRA1 (Homo sapiens) (UniProt Q92743); assay: confirming inhibition of human HTRA1 – biochemical, fluorescence polarization, confirmation (AID 540248;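 active = mean inhibition over three repeats above a set limit taken from the earlier primary screen, cut at about 37% in these data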;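 also: 0% = HTRA1 with DMSO and 100% = wells lacking HTRA1; inhibitors block probe binding so polarization drops and inhibition rises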); conditions: recombinant HTRA1, FP-rhodamine activity-based probe, at 5.96 µM, active compounds read high
[8] = target: Platelet-activating factor acetylhydrolase IB subunit alpha1 (Homo sapiens) (UniProt Q15102); assay: inhibition of PAF acetylhydrolase 1B subunit 3 – biochemical, fluorescence polarization, human, confirmation (AID 493032;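 active = average inhibition over triplicate runs above the hit cutoff set in the earlier primary screen, cut at about 25% in these data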;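 also: 0% = enzyme with DMSO and 100% = wells lacking PAFAH1B3 protein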); conditions: recombinant PAFAH1B3, FP-Rh activity-based probe, at 3.39 µM, active compounds read high
[9] = StAR promoter reporter inhibitors, counter-screen for LRH-1 inverse agonist project, cell-based, luminescence, high throughput (AID 651611; in the data active = inhibition above about 28%); conditions: StAR promoter luciferase reporter counterscreen, at 3.6 µM, active compounds read high
[10] = target: Nuclear receptor subfamily 5 group A member 2 (Homo sapiens) (UniProt O00482); assay: NR5A2 activity suppression in reporter cells – cell-based, luminescence, confirmation (AID 651613; in the data active = inhibition above about 42%;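 also: HEK293T cells co-transfected with LRH-1 and StAR promoter luciferase reporter; 0% = vehicle wells and 100% = parental cells lacking receptor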); conditions: cell-based LRH-1 luciferase reporter, inverse agonism; at 3.6 µM; active compounds read high
[11] = target: Steroidogenic factor 1 (Homo sapiens) (UniProt Q13285); assay: inverse agonism at SF1 nuclear receptor – cell-based, luminescence, high throughput, counter-screen for LRH-1 inverse agonist project (AID 651614; in the data active = inhibition above about 44%;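 also: cells cotransfected with StAR promoter reporter and SF1 expression vector; 0% = vehicle on cells with receptor and 100% = vehicle on cells lacking receptor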); conditions: cell-based SF1 luciferase reporter, at 3.6 µM, active compounds read high
[12] = compounds suppressing VP16-driven luciferase signal – cell-based, luminescence, high throughput, counter-screen for LRH-1 inverse agonist project (AID 651615; in the data active = inhibition above about 33%); conditions: Gal4-VP16 luciferase reporter cells, at 3.6 µM, active compounds read high

Sequence of Platelet-activating factor acetylhydrolase IB subunit alpha1 (Homo sapiens) (Q15102 whole entry, looked up): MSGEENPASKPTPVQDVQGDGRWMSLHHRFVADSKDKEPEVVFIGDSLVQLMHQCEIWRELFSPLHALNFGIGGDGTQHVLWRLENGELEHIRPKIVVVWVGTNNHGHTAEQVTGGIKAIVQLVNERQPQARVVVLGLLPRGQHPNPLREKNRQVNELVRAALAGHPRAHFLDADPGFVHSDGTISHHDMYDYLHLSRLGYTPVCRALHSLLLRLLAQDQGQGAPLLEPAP
Sequence of Steroidogenic factor 1 (Homo sapiens) (Q13285 whole entry, looked up, the tested form may be a part): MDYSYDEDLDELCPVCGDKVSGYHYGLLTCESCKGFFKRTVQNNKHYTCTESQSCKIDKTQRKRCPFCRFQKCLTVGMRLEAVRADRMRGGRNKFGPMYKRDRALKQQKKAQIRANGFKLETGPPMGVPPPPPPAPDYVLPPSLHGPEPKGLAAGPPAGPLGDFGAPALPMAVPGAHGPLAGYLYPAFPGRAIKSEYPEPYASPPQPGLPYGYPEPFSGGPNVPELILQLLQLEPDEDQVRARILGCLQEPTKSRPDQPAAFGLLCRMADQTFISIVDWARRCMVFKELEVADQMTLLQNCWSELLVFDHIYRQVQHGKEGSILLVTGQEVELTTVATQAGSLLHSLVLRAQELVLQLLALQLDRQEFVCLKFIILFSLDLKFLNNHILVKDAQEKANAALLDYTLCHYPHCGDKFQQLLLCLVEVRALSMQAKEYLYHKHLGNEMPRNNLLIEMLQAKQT
Sequence of Nuclear receptor subfamily 5 group A member 2 (Homo sapiens) (O00482 whole entry, looked up): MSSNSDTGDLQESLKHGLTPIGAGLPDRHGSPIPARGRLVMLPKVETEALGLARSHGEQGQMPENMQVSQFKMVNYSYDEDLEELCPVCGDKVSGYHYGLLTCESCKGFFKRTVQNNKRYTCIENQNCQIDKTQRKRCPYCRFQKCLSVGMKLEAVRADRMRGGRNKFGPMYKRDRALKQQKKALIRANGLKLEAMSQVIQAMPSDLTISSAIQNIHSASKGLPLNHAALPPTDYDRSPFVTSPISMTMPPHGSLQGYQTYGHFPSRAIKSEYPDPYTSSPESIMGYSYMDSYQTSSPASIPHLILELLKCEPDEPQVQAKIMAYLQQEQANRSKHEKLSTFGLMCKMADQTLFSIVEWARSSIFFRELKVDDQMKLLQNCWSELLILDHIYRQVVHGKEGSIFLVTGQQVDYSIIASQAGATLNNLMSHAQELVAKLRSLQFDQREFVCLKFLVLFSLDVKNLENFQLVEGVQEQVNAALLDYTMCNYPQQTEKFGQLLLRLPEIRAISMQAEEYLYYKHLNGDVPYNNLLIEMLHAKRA

## COc1ccc(C(=O)c2oc3ccc(Br)cc3c2NC(C)=O)cc1
[1]
  inhibition: -2.85%
[2]
  inhibition: -1.5%
[3]
  inhibition: -3.05%

## CC(=O)c1c(C)n([O-])c2ccccc2[n+]1=O
[1]
  inhibition: 100% (active)
[2]
  inhibition: 26.2% (active)
[3]
  inhibition: 89.7% (active)
[4]
  inhibition: 16.9% (active)
[5]
  inhibition: 21.4% (active)
[6]
  inhibition: 87.7% (active)

## CCCN(CCC)C(=O)C1c2ccccc2Oc2ccccc21
[7]
  inhibition: -8.94%

## CN1C(c2ccc(F)cc2)=CS/C1=C(/C#N)c1nnc2n1-c1ccccc1SC2
[8]
  inhibition: 20.9%

## C/[N+]([O-])=C\c1ccc([N+](=O)[O-])o1
[1]
  inhibition: 101% (active)
[2]
  inhibition: 42.8% (active)
[3]
  inhibition: 99.3% (active)

## O=C(Cn1c(=O)sc2ccccc21)Nc1nc2c(s1)CCCC2
[1]
  inhibition: 2.31%
[2]
  inhibition: 4.07% (active)
[3]
  inhibition: 3.15%

## COc1ccc(NC(=O)ON=C2c3ccccc3-c3ccccc32)cc1
[8]
  inhibition: 29% (active)

## COC(=O)N/N=C/c1c[n+]([O-])c2ccccc2[n+]1[O-]
[1]
  inhibition: 94.5% (active)
[2]
  inhibition: 27.4% (active)
[3]
  inhibition: 83.4% (active)
[4]
  inhibition: 23.1% (active)
[5]
  inhibition: 28% (active)
[6]
  inhibition: 91.8% (active)

## O=C(OCC(=O)c1cccs1)c1ccc([N+](=O)[O-])o1
[1]
  inhibition: 73.1% (active)
[2]
  inhibition: 1.72%
[3]
  inhibition: 6.32%

## CSC(=S)N/N=C/c1c[nH]c2ccccc12
[1]
  inhibition: 24.2% (active)
[2]
  inhibition: 11.8% (active)
[3]
  inhibition: 29.5% (active)
[7]
  inhibition: 33.3%

## Cc1cccc(N=C2NC(=O)/C(=C/c3cn(C)c4ccccc34)S2)c1
[8]
  inhibition: 17.3%

## COc1c(N2CCN(C(=S)Nc3ccccc3F)C(C)C2)c(F)cc2c(=O)c(C(=O)O)cn(C3CC3)c12 (centres undefined)
[1]
  inhibition: 102% (active)
[2]
  inhibition: 100% (active)
[3]
  inhibition: 101% (active)
[4]
  inhibition: 102% (active)
[5]
  inhibition: 103% (active)
[6]
  inhibition: 101% (active)

## Oc1c(CN2CCCC2)cc(COCc2ccccc2)c2cccnc12
[7]
  inhibition: 80% (active)

## O=C(Nc1ccc(Br)cn1)c1ccc([N+](=O)[O-])o1
[1]
  inhibition: 99.3% (active)
[2]
  inhibition: 11.8% (active)
[3]
  inhibition: 30.2% (active)
[9]
  inhibition: 11%
[10]
  inhibition: 54.7% (active)
[11]
  inhibition: 55.6% (active)
[12]
  inhibition: -5.48%
[4]
  inhibition: 7.78%
[5]
  inhibition: 9.86%
[6]
  inhibition: 81.2% (active)
